Experimental findings from the supplement of paper PMC5641865, “A screen for kinase inhibitors identifies antimicrobial imidazopyridine aminofurazans as specific inhibitors of the Listeria monocytogenes PASTA kinase PrkA” (The Journal of Biological Chemistry, 2017) are described below.

± gives the standard deviation of the averaged measurements.
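Note: End-point A600 read in BHI broth at 37 °C with 2% DMSO, inhibition computed as (1 − OD with compound plus ceftriaxone ÷ OD with ceftriaxone only) × 100.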

The assay has as its system Listeria monocytogenes 10403S. Briefly: growth inhibition relative to ceftriaxone-alone control; higher = stronger potentiation of ceftriaxone growth inhibition. The settings on record: 10 µM; ceftriaxone 1 ug/ml; 12 h.
As to `OCc1ccc(-c2nc(-c3ccc4c(c3)OCO4)c(-c3ccccn3)[nH]2)cc1`, the growth inhibition stood at 7.68 ± 2.9%.
On to `COCCOc1ccc2c(c1)ncn2-c1ccc2cccc(N3CCC(N)CC3)c2n1`, for which the growth inhibition is 7.08 ± 14%.
On to `CCc1cc2c(cc1N1CCC(N3CCOCC3)CC1)C(C)(C)c1[nH]c3cc(C#N)ccc3c1C2=O`, for which the growth inhibition was -2.85 ± 9.2%.
For `O=C(Nc1n[nH]c2nc(-c3ccco3)ccc12)C1CC1`, the growth inhibition came to 0.454 ± 0.64%.
The figure for `Cn1cc(-c2ccc3ncc(Cc4ccc5ncccc5c4)n3n2)cn1` is -1.22 ± 3.1%; for `Cc1[nH]c(/C=C2\C(=O)Nc3ccc(S(=O)(=O)Cc4c(Cl)cccc4Cl)cc32)c(C)c1C(=O)N1CCC[C@@H]1CN1CCCC1` it is 78 ± 5.2%.
For the compound `CN(c1ncccc1CNc1nc(Nc2ccc3c(c2)CC(=O)N3)ncc1C(F)(F)F)S(C)(=O)=O`, the growth inhibition came to 41.8 ± 28%.
With `Cc1cnc(Nc2ccc(N3CCN(C)CC3)cc2)nc1Nc1cccc(S(=O)(=O)NC(C)(C)C)c1`, the growth inhibition stood at 42.3 ± 24%.
`Cc1nnc(-c2ccc(C)c(-c3ccc(C(=O)NCc4ccc(Cl)cc4)cc3)c2)o1`: the growth inhibition was -4.74 ± 3.3%.
`O=C(NOC[C@H](O)CO)c1ccc(F)c(F)c1Nc1ccc(I)cc1F`: the growth inhibition was determined as 78.4 ± 6.9%.
The result for `CS(=O)(=O)Nc1ccc(-c2cc(-c3ccccc3)cc(C(N)=O)c2N)cc1` reads 29.1 ± 20%; that for `CN1CCN(c2nc(C3=C(c4c[nH]c5ccccc45)C(=O)NC3=O)c3ccccc3n2)CC1` [Sotrastaurin (AEB071)], 44.8 ± 28%.
Take `Cc1cccc2c1NC(=O)/C2=N\Nc1ccc(S(N)(=O)=O)cc1`: the growth inhibition is -10.2 ± 7.5%.
Consider `CCN1CCC(CC(=O)Nc2n[nH]c3nnc(-c4cccc(F)c4F)cc23)CC1`, for which the growth inhibition is 7 ± 6.8%.
With `Cc1cc(CN2CCN(c3c(Br)cnc4nc(-c5ccc(N6CCN(C)CC6)cc5)[nH]c34)CC2)no1`, the growth inhibition was 40.4 ± 40%.
